According to PubChem BioAssay (Tox21):
Records with an inconclusive call do not appear. Some structures have more than one record in an assay (separate samples or runs), and their calls can disagree. Active and inactive are the calls of the source. Unless noted, calls come from the whole dose curve; as a rule, active = well fitted curve in the direction sought with a large enough effect in the repeat runs; inconclusive = weak or mixed curves; inactive = no such curve, though single readings can be large; an effect the other way counts as inactive or inconclusive.

Legend:
[1] = qHTS assay to identify small molecule antagonists of the vitamin D receptor (VDR) signaling pathway - cell viability counter screen (AID 743225); note: nearly all actives have a fitted effect of over 50% in size; note: potency is the fitted concentration of half-maximal effect
How it was run: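 Cytotoxicity counter screen read by CellTiter-Glo luminescence (30 min, room temperature) in the same wells as the VDR-bla antagonist readout. HEK 293T VDR-UAS-bla cells had 16 h at 37C with compound and 3 nM (final) 1-alpha,25-dihydroxyvitamin D3, then 2 h with FRET substrate.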

[2] = qHTS assay to identify small molecule agonists of the endoplasmic reticulum stress response signaling pathway (AID 1159516; active = well fitted activation curve with a large enough effect in the signal ratio in the repeat runs, not every such curve was filed as active; the % refers to the signal ratio; note: % is set by controls: 0 for no effect and ±100 for the full control effect)
How it was run: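 HeLa ESRE-bla reporter line; cpd 5 h, 37 C/5% CO2; LiveBLAzer B/G FRET substrate 2 h RT; ex 405, em 460/530 nm.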

[3] = qHTS assay to identify small molecule agonists of the endoplasmic reticulum stress response signaling pathway - cell viability counter screen (AID 1159517; calls by dose curve;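 note: HeLa cells carrying an ER stress response element beta-lactamase reporter; series mostly up to about 61 µM; % is set by controls: 0 for no effect and ±100 for the full control effect; nearly all actives have a fitted effect of over 50% in size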)
How it was run: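 Steps: seed 1,500 ESRE-bla HeLa cells per well; incubate overnight at 37 C, 5% CO2; add compounds in DMSO for 5 hr; run FRET substrate 2 hr RT; add CellTiter-Glo, wait 30 min, read luminescence.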

[4] = biological target: Nuclear receptor ROR-gamma (Homo sapiens) (UniProt P51449); assay: qHTS assay to identify small molecule antagonists of the retinoid-related orphan receptor gamma (ROR-gamma) signaling pathway (AID 1159521; note: nearly all actives have a fitted effect of over 50% in size; note: potency is the fitted concentration of half-maximal effect)
How it was run: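 Antagonist read-out: drop in luminescence (ONE-Glo) from an RORE-LUC reporter in CHO cells with doxycycline-inducible ROR-gamma; 2 hr compound pretreatment, 1 uM doxycycline, 16 hr incubation at 37 C.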

[5] = qHTS assay to identify small molecule agonists of the AP-1 signaling pathway - cell viability counter screen (AID 1159525; calls by dose curve; note: nearly all actives have a fitted effect of over 55% in size; note: potency is the fitted concentration of half-maximal effect)
How it was run: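 Same-well cytotoxicity counter screen of the Tox21 10K library in ME-180 cells. The readout is ATP-dependent luminescence after 5 h compound treatment. Data are normalised to DMSO and tetra n-octyl ammonium bromide controls.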

[6] = qHTS assay to identify small molecule antagonists of the retinoid acid receptor (RAR) signaling pathway - cell viability counter screen (AID 1159551); note: nearly all actives have a fitted effect of over 35% in size; note: potency is the fitted concentration of half-maximal effect
How it was run: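 C3RL4 RARE-luciferase line; cpds + retinol 1 uM final, 6 h, 37 C/5% CO2; CellTiter-Glo ATP luminescence, 30 min RT.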

[7] = qHTS assay to identify small molecule antagonists of the retinoic acid receptor (RAR) signaling pathway (AID 1159552; note: nearly all actives have a fitted effect of over 50% in size; note: potency is the fitted concentration of half-maximal effect)
How it was run: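 Luminescent RARE reporter read-out in C3RL4 cells: 6 hr co-treatment at 37 C of test compounds with retinol at 1 uM final. Cells plated overnight beforehand; luciferase reagent incubated 30 min at room temperature before reading.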

[8] = qHTS assay to identify small molecule agonists of the retinoic acid receptor (RAR) signaling pathway (AID 1159553); note: % is set by controls: 0 for no effect and ±100 for the full control effect
How it was run: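 RARE-luc C3RL4 cells; overnight attachment 37 C/5% CO2; compound (DMSO) 6 hr; luciferase reagent, 30 min RT; luminescence read-out.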

[9] = qHTS assay to identify small molecule antagonists of the retinoid-related orphan receptor gamma (ROR-gamma) signaling pathway - cell viability counter screen (AID 1159520); note: nearly all actives have a fitted effect of over 50% in size; note: potency is the fitted concentration of half-maximal effect
How it was run: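 Tet-on ROR gamma CHO cells were given compounds for 2 hr, then doxycycline hyclate at 1 uM final, and incubated 16 hr at 37 C. Viability was measured as ATP content by CellTiter-Glo luminescence.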

[10] = qHTS assay to identify small molecule agonists of the AP-1 signaling pathway (AID 1159526; calls by dose curve; note: % is set by controls: 0 for no effect and ±100 for the full control effect)
[11] = biological target: Retinoic acid receptor RXR-alpha (Homo sapiens) (UniProt P19793); assay: qHTS assay to identify small molecule agonists of the RXR signaling pathway (AID 1159527; calls by dose curve; note: % is set by controls: 0 for no effect and ±100 for the full control effect; nearly all actives have a fitted effect of over 35% in size)
Retinoic acid receptor RXR-alpha (Homo sapiens), sequence (P19793 whole entry, looked up): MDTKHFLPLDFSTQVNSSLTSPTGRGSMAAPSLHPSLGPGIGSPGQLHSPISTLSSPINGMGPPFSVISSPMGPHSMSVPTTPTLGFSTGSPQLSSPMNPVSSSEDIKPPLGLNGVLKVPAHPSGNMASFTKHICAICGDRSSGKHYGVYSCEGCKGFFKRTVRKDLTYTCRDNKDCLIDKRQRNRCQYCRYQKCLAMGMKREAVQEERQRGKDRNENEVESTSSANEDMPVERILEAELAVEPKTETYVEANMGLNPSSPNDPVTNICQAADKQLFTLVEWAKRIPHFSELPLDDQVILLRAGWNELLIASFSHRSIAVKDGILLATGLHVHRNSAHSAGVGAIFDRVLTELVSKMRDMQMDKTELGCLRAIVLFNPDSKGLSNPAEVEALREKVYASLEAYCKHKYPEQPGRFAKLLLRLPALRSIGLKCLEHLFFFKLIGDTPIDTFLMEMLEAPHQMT
How it was run: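 Agonist-mode beta-lactamase reporter assay: HEK 293T RXR-alpha-UAS-bla cells treated 16 hr at 37 C with compounds, 9-cis retinoic acid as positive control. LiveBLAzer FRET substrate, 405 nm excitation, 460/530 nm emission.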

[12] = qHTS assay to identify small molecule agonists of the RXR signaling pathway - cell viability counter screen (AID 1159529); note: nearly all actives have a fitted effect of over 50% in size; note: potency is the fitted concentration of half-maximal effect
How it was run: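 CellTiter-Glo luminescence gave viability in the wells also read for beta-lactamase. Cells (RXR-alpha-UAS-bla HEK 293T, 2% charcoal-stripped FBS medium) had 5 hr plating, then 16 hr compound exposure at 37 C; tetraoctyl ammonium bromide served as positive control.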

[13] = qHTS assay to identify small molecule agonists of the NFkB signaling pathway - cell viability counter screen (AID 1159515; calls by dose curve; note: nearly all actives have a fitted effect of over 55% in size; note: potency is the fitted concentration of half-maximal effect)
How it was run: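 ME-180 NFkB-bla cells, 2,000/well; overnight attach; compound 5 hr, 37 C/5% CO2; LiveBLAzer substrate 1.5 hr RT; then CellTiter-Glo in same wells, 30 min RT, luminescence read.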

[14] = qHTS assay to identify small molecule antagonists of the estrogen related receptor (ERR) signaling pathway - cell viability counter screen (AID 1224818); note: series mostly up to about 46 µM; % is set by controls: 0 for no effect and ±100 for the full control effect
How it was run: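 Fluorescence from CellTiter-Fluor, read 30 min after reagent addition at 37 C, measured viability of ERR cells exposed to compounds for 17.5 h. Cells had settled 6 h before dosing.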

[15] = qHTS assay to identify small molecule antagonists of the estrogen related receptor (ERR) signaling pathway (AID 1224819)
How it was run: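 Luminescence readout (One-Glo, 30 min, RT) of ERR cell line after 18 h compound exposure at 37 C; cells seeded 2,000/well, pre-incubated 6 h, compounds pinned from DMSO stocks.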

[16] = qHTS assay to identify small molecule agonists of the estrogen related receptor (ERR) signaling pathway (AID 1224820); note: % is set by controls: 0 for no effect and ±100 for the full control effect
How it was run: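 Luminescence readout (One-Glo, 30 min RT) from NTP-supplied ERR cell line exposed to compounds for 18 h at 37 C. Cells seeded 2,000 per well and pre-incubated 6 h before pin-tool compound transfer.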

[17] = tested on: estrogen-related receptor alpha (ERRalpha) with PGC-1alpha coactivator, human; assay: qHTS assay to identify small molecule antagonists of the estrogen related receptor signaling pathway with the pleiotropic PPARgamma coactivator (PGC) (AID 1224821; calls by dose curve)
How it was run: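 PGC/ERR reporter cells; 6 h pre-incubation 37 C/5% CO2; pin-tool compound in DMSO, 18 h 37 C; One-Glo added, 30 min RT; luminescence read. qHTS antagonist mode.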

[18] = qHTS assay to identify small molecule antagonists of the estrogen related receptor signaling pathway with the pleiotropic PPARgamma coactivator (PGC) cell viability counter screen (AID 1224822)
How it was run: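 Fluorescence read-out of CellTiter-Fluor after 30 min at 37 C; PGC/ERR cells, 2,000 per well, had been exposed to DMSO-dissolved compounds for 17.5 h following a 6 h pre-incubation.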

[19] = qHTS assay to identify small molecule agonists of the estrogen related receptor signaling pathway with the pleiotropic PPARgamma coactivator (PGC) (AID 1224823); note: % is set by controls: 0 for no effect and ±100 for the full control effect
How it was run: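 Luminescence readout (One-Glo, 30 min RT) from PGC/ERR cell line treated 18 h at 37 C with pin-tool-delivered DMSO compound solutions; cells plated 6 h before dosing. Quantitative HTS format.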

CCCCC(CC)COP(=O)(Oc1ccccc1)Oc1ccccc1 (centres undefined)
inactive: Potency [1] | outcome [2] | Potency [3] | Potency [4] | Potency [5] | Potency [6] | Potency [7] | Potency [8]

CC1Sc2c(C(=O)O)c(=O)c3cc(F)c(N4CCNCC4)cc3n21 (centres undefined)
inactive: Potency [1] | Potency [3] | Potency [9] | Potency [4] | Potency [5] | outcome [10] | Potency [11] | Potency [12] | Potency [6] | Potency [7] | Potency [8]

CCOP(=O)(OCC)SCCSCC
inactive: Potency [1] | outcome [2] | Potency [3] | Potency [9] | Potency [4] | Potency [5] | outcome [10] | Potency [11] | Potency [12] | Potency [6] | Potency [7] | Potency [8]

CCOP(=S)(Oc1ccc([N+](=O)[O-])cc1)c1ccccc1 (centres undefined)
inactive: Potency [1] | outcome [2] | Potency [3] | Potency [9] | Potency [5] | outcome [10] | Potency [6] | Potency [7] | Potency [8]

NS(=O)(=O)C(F)(F)C(F)(F)C(F)(F)C(F)(F)C(F)(F)C(F)(F)C(F)(F)C(F)(F)F
inactive: Potency [9] | Potency [5] | outcome [10] | Potency [12] | Potency [6] | Potency [7] | Potency [8]

Cc1ccccc1CCl
inactive: Potency [13] | Potency [3] | Potency [9] | Potency [4] | outcome [10] | Potency [11] | Potency [12] | Potency [6] | Potency [7] | Potency [8]

NCC(CC(=O)O)c1ccc(Cl)cc1 (centres undefined)
inactive: viability change, negative = cytotoxic [1] 6.5% [at 0.628 µM] | activity, negative = cytotoxic [13] 1.83% [at 0.628 µM] | activity, negative = cytotoxicity [9] -1.2% [at 0.349 µM] | activity change, negative = inhibition [4] 4.26% [at 0.35 µM] | viability change, negative = cytotoxic [5] -1.57% [at 0.29 µM] | activation [10] -1.64% [at 0.29 µM] | activation [11] 1.21% [at 0.29 µM] | activity change, negative = cytotoxicity [12] 15% [at 0.29 µM] | activity change, negative = cytotoxicity [6] -0.97% [at 0.349 µM] | outcome [14] | outcome [15] | outcome [16] | Potency [17] | Potency [18] | outcome [19]

ClC=C(Cl)Cl
inactive: Potency [1] | Potency [13] | Potency [3] | Potency [9] | Potency [5] | outcome [10] | Potency [11] | Potency [6]

ClCc1cccc(Cl)c1
inactive: Potency [1] | outcome [2] | Potency [3] | Potency [9] | outcome [10] | Potency [11] | Potency [12] | Potency [6] | Potency [7] | Potency [8]

CCCCCCC#N
inactive: Potency [1] | Potency [3] | Potency [9] | Potency [5] | outcome [10] | Potency [6] | Potency [7] | Potency [8]

CCOC(=O)C(Cl)C(C)=O (centres undefined)
inactive: Potency [13] | Potency [9] | Potency [5] | outcome [10] | Potency [11] | Potency [12] | Potency [6] | Potency [7] | Potency [8]

CCCCNP(N)(N)=S
inactive: Potency [1] | outcome [2] | Potency [3] | Potency [9] | Potency [5] | Potency [11] | Potency [12] | Potency [6]

COCCOCCO
inactive: Potency [1] | Potency [13] | outcome [2] | Potency [4] | Potency [6] | Potency [8] | outcome [14] | outcome [15] | outcome [16] | Potency [17] | Potency [18] | outcome [19]

CO/C=C(/C(=O)OC)c1ccccc1COc1cccc(C(F)(F)F)n1
active: Potency [4] 0.769 µM
inactive: outcome [2] | Potency [3] | Potency [5] | outcome [10] | Potency [12] | Potency [8]

Clc1ccc(C2(Cn3cncn3)CC(Br)CO2)c(Cl)c1 (centres undefined)
inactive: Potency [1] | outcome [2] | Potency [3] | Potency [5] | outcome [10] | Potency [6]

COC(=O)C(Cl)C(=O)OC
inactive: Potency [1] | Potency [13] | Potency [3] | Potency [9] | Potency [4] | Potency [5] | outcome [10] | Potency [11] | Potency [12] | Potency [6] | Potency [7] | Potency [8]

IC(I)=C(I)I
active: Potency [1] 17.4 µM | Potency [13] 54.9 µM | Potency [9] 3.86 µM | Potency [5] 24.5 µM | Potency [6] 30.6 µM | Potency [7] 2.73 µM

CC(C)N(CCC(C(N)=O)(c1ccccc1)c1ccccn1)C(C)C (centres undefined)
inactive: Potency [13] | Potency [3] | Potency [9] | Potency [4] | Potency [5] | outcome [10] | Potency [6] | Potency [7] | Potency [8] | outcome [14] | outcome [15] | outcome [16] | Potency [18]

CC(Cl)Cl
inactive: outcome [2] | Potency [3] | Potency [9] | Potency [4] | Potency [5] | outcome [10] | Potency [11] | Potency [12] | Potency [6] | Potency [7] | Potency [8]

CC1CC(CC2CCC(N)C(C)C2)CCC1N (centres undefined)
inactive: Potency [13] | outcome [2] | Potency [9] | Potency [4] | Potency [5] | Potency [11] | Potency [6] | Potency [8]

Brc1ccc(Oc2ccccc2)cc1
inactive: Potency [1] | Potency [13] | outcome [2] | Potency [9] | Potency [5] | outcome [10] | Potency [11] | Potency [6]
31.7 µM (active) and inactive: Potency [12]
